Experiment [1] is described as follows: qHTS assay to identify small molecule antagonists of the estrogen related receptor signaling pathway with the pleiotropic PPARgamma coactivator (PGC) from Tox21 10K library - cell viability counter screen (AID 1224840; active means well fitted cell-killing curve with a large enough effect in the repeat runs, not every such curve was filed as active; further: nearly all actives have a fitted effect of over 40% in size). In outline: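 Following seeding of 2,000 PGC/ERR cells/well and 6 hours' incubation, test compounds were delivered in DMSO. The plates then sat 17.5 hours at 37 C before a fluorogenic live-cell protease reagent (CellTiter-Fluor) was read after 30 min.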
A general note: qHTS replaces the single test concentration by a dilution series.

The nature of experiment [2]: qHTS assay to identify small molecule agonists of the estrogen related receptor signaling pathway with the pleiotropic PPARgamma coactivator (PGC) from Tox21 10K library (AID 1224842). Further: nearly all actives have a fitted effect of over 15% in size. The procedure, abridged:
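PGC/ERR reporter cells (NTP line) were seeded 2,000 per well, rested 6 h at 37 C/5% CO2, then pin-dosed with compounds in DMSO for 18 h at 37 C; luciferase read by One-Glo luminescence after 30 min at room temperature.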

Experiment [3] concerns the target Thyrotropin receptor (Homo sapiens) (UniProt P16473). Nature of the experiment: qHTS assay to identify small molecule agonists of the thyroid stimulating hormone receptor (TSHR) signaling pathway (AID 1224843; calls by dose curve; further: nearly all actives have a fitted effect of over 45% in size). In outline:
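Cell line HEK293 with TSHR; density 800/well. Exposure 30 min RT. Readout HTRF cAMP (cAMP-d2/anti-cAMP-cryptate), 1 h RT before reading.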

Experiment [4] is described as follows: qHTS assay to identify small molecule agonists of the hypoxia (HIF-1) signaling pathway - cell viability counter screen (AID 1224844; calls by dose curve; further: nearly all actives have a fitted effect of over 50% in size). The procedure, abridged: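 Cells (HRE-bla ME-180, 2,000 per well) sat 5 hrs at 37C, got compound for 17 hrs, were read for CCF4-AM FRET, and were finally lysed with CellTiter-Glo for a 30 min room-temperature luminescence read.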

Experiment [5] is described as follows: qHTS assay to identify small molecule agonists of H2AX (AID 1224845; active means well fitted activation curve with a large enough effect in the signal ratio in the repeat runs, not every such curve was filed as active; the % refers to the signal ratio). In outline:
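Wild-type CHO-K1 cells plated overnight, then exposed 3 hr at 37C to compounds at 15 concentrations (0.76% DMSO). Lysed, then HTRF anti-pH2AX(S139)-cryptate/anti-H2AX-d2 detection after 24 hr at room temperature; emissions 665 and 620 nm.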

A short description of experiment [6]: qHTS assay to identify small molecule agonists of the hypoxia (HIF-1) signaling pathway (AID 1224846; active means well fitted activation curve with a large enough effect in the signal ratio in the repeat runs, not every such curve was filed as active; the % refers to the signal ratio). The procedure, abridged:
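A low-serum medium (0.5% dialyzed FBS) holding 2,000 HRE-bla ME-180 cells per well is preincubated for 5 hrs, dosed with compounds by pintool, and kept a further 17 hrs at 37C, 5% CO2 before CCF4-AM FRET detection of beta-lactamase.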

Experiment [7] in a line: qHTS assay to identify small molecule agonists of H2AX - cell viability counter screen (AID 1224847; calls by dose curve; further: top concentration of the series differs between compounds; nearly all actives have a fitted effect of over 30% in size). The procedure, abridged: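 Cells plated first: CHO-K1, 1000 per well in 10% FBS medium, incubated overnight at 37C. Then 15-point compound titration added (final DMSO 0.76%) for 3 hr. Finally CellTiter-Glo added and luminescence read.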
Experiment [8] in a line: qHTS assay to identify small molecule antagonists of the estrogen related receptor (ERR) signaling pathway from Tox21 library (AID 1224848). Further: nearly all actives have a fitted effect of over 50% in size. The procedure, abridged:
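Screening used an ERR reporter line supplied by NTP, exposed for 18 h at 37 C to library compounds delivered in DMSO. Signal was luciferase luminescence developed with ONE-Glo at room temperature for 30 min.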

The nature of experiment [9]: qHTS assay to identify small molecule agonists of the estrogen related receptor (ERR) signaling pathway from Tox21 library (AID 1224849; calls by dose curve; further: nearly all actives have a fitted effect of over 15% in size). In outline: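 Screening used an NTP-provided ERR luciferase cell line. Compounds in DMSO were added 6 h after seeding and left 18 h at 37 C before a 30 min ONE-Glo step and luminescence reading.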
The nature of experiment [10]: qHTS RealTime-Glo MT Cell Viability Assay in HepG2 cells - 24 hour (AID 1224867). Further: nearly all actives have a fitted effect of over 50% in size. The procedure, abridged:
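Luminescence read-out: viable HepG2 cells reduce a prosubstrate to a NanoLuc substrate, giving a signal proportional to live cell number. Reads taken at 0, 8, 16, 24, 32 and 40 h of compound exposure at 37 C.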

The nature of experiment [11]: qHTS RealTime-Glo MT Cell Viability Assay in HEK293 cells - 32 hour (AID 1224868). Further: nearly all actives have a fitted effect of over 50% in size. Further: potency means the concentration at half of the fitted maximal effect. The procedure, abridged: (§1)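 Nonlytic real-time viability readout: viable cells convert prosubstrate to NanoLuc substrate, giving luminescence proportional to live cell number. HEK293, 600 cells/well, compound added after 5 h, continuous culture at 37 C.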
Experiment [12] is described as follows: A CellTox Green Cytotoxicity Assay to monitor cytotoxicity in HEK293 cells - 0 hour (AID 1224869). Further: nearly all actives have a fitted effect of over 50% in size. In outline: (§2)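 Fluorescence intensity, read at 0, 8, 16, 24, 32 and 40 h of compound treatment, reflected dye binding to DNA of dead HEK293 cells; compounds (23 nL, DMSO) were added 5 h after plating cells with reagent.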
Experiment [13] can be described thus: A CellTox Green Cytotoxicity Assay to monitor cytotoxicity in HEK293 cells - 40 hour (AID 1224871). Further: nearly all actives have a fitted effect of over 45% in size. The procedure, abridged: as §2
A short description of experiment [14]: qHTS RealTime-Glo MT Cell Viability Assay in HEK293 cells - 16 hour (AID 1224872). Further: nearly all actives have a fitted effect of over 50% in size. Further: potency means the concentration at half of the fitted maximal effect. The procedure, abridged:
as §1

Experiment [15] can be described thus: qHTS RealTime-Glo MT Cell Viability Assay in HepG2 cells - 8 hour (AID 1224873). Further: nearly all actives have a fitted effect of over 55% in size. The procedure, abridged: (§3)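 HepG2 cells mixed with RealTime-Glo MT reagents (NanoLuc plus cell-permeant prosubstrate) were seeded at 600 cells/well, incubated 5 h at 37 C/5% CO2, then pinned with compounds in DMSO; nonlytic luminescence tracked viability during 40 h treatment.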

Experiment [16] can be described thus: qHTS RealTime-Glo MT Cell Viability Assay in HEK293 cells - 40 hour (AID 1224874). Further: nearly all actives have a fitted effect of over 50% in size. Further: potency means the concentration at half of the fitted maximal effect. The note with it: RealTime-Glo luminescence; max response: hits give low values. The procedure, abridged: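 Viable HEK293 cells reduce a cell-permeant prosubstrate; the product diffuses out and is consumed by NanoLuc in the medium to give light. Compounds went in after a 5 h incubation and plates were read over the treatment course.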

Experiment [17] can be described thus: A CellTox Green Cytotoxicity Assay to monitor cytotoxicity in HEK293 cells - 24 hour (AID 1224875). Further: series mostly up to about 77 µM; nearly all actives have a fitted effect of over 45% in size. The procedure, abridged:
as §2

The nature of experiment [18]: qHTS RealTime-Glo MT Cell Viability Assay in HepG2 cells - 40 hour (AID 1224870). Further: nearly all actives have a fitted effect of over 50% in size. In outline: as §3
A short description of experiment [19]: qHTS assay to identify small molecule antagonists of the estrogen related receptor signaling pathway with the pleiotropic PPARgamma coactivator (PGC) from Tox21 10K library (AID 1224841; call rule not given here). The procedure, abridged:
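qHTS antagonist format: PGC/ERR cells, 2k/well, compound in DMSO by pin transfer after 6 h attachment, 18 h treatment at 37 C, One-Glo luminescence read at 30 min.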

A number with no mark means an inactive call. Records with an inconclusive call do not appear. The source made the active and inactive calls. Unless noted, the call rests on the fitted dose curve; in most records, active means well fitted curve in the direction sought with a large enough effect in the repeat runs; inconclusive means weak or mixed curves; inactive means no such curve, though single readings can be large; an effect the other way counts as inactive or inconclusive.
On the % scale 0 is the no-effect control and ±100 the full control effect.

Sequence of Thyrotropin receptor (Homo sapiens) (P16473 whole entry, looked up): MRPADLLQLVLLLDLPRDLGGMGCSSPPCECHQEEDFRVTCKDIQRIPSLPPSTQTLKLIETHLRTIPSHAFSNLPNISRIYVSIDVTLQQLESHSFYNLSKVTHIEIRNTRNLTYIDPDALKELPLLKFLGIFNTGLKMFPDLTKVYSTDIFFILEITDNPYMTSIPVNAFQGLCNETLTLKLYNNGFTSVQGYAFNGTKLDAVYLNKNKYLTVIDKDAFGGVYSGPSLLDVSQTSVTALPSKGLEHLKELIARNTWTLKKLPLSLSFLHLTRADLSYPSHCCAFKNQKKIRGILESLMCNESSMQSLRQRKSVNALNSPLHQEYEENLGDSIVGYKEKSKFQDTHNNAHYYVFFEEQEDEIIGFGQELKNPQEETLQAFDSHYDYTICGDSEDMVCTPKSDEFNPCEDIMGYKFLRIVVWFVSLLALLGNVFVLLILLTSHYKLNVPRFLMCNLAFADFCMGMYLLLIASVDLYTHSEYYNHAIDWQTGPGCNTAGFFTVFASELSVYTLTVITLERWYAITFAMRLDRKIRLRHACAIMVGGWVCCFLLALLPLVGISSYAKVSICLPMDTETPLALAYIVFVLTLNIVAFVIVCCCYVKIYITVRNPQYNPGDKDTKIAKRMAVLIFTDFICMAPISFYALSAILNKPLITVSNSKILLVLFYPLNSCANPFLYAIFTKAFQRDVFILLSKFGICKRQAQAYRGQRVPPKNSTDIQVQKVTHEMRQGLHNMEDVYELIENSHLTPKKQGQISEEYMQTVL

Consider `CC1CCC(C(C)(C)S)C(=O)C1` (stereo not given), for which the call in experiment [1], in experiment [2], in experiment [3], in [4], in experiment [5] and in experiment [6] was inactive. Moreover, the compound was called inactive in [9], in experiment [10] and in experiment [15]. Moreover, the Potency result in experiment [7], in [8], in experiment [12], in [13] and in experiment [17] was “inactive” throughout. Besides, the results for the Potency in [11], in [14] and in experiment [16] were 3.09 µM (active), 6.92 µM (active) and 3.09 µM (active), respectively.
Consider `O=C(O)CCNC(=O)c1ccccc1`, for which the compound was classed as inactive in experiment [1], in experiment [2], in experiment [3], in [4], in experiment [5] and in experiment [9]. The compound was classed as inactive in experiment [10], in [18] and in experiment [15]. For the same compound, the Potency result in experiment [8], in [11], in experiment [12], in [13], in experiment [14] and in experiment [17] was “inactive” throughout. Besides, in [16], the max response is -0.231%.
For `CCC(C)(CCC(C)C)C(=O)[O-].CCC(C)(CCC(C)C)C(=O)[O-].[Zn+2]` (stereo not given), the call in experiment [1], in experiment [2], in [4], in experiment [5], in experiment [6] and in experiment [9] was inactive. The compound was classed as inactive in experiment [10], in [18] and in experiment [15]. Further, the Potency result in experiment [19], in [11], in experiment [12], in experiment [13], in experiment [14] and in [17] was “inactive” in each case. The max response in experiment [16] was 0.868%.
With `CCS(=O)(=O)CCn1c([N+](=O)[O-])cnc1C`, the compound was classed as inactive in experiment [1], in experiment [2], in experiment [3], in experiment [4], in experiment [5] and in [9]. Moreover, the outcome in [10], in experiment [18] and in experiment [15] was inactive. In addition, the Potency entry in experiment [8], in [11], in experiment [12], in experiment [13], in experiment [14] and in experiment [17] was “inactive” in each case. Moreover, the max response in [16] is -0.732%.
Take `O=c1[nH]c(=O)c2ccccc2o1`: the outcome in experiment [1], in experiment [2], in [3], in [4], in experiment [5] and in experiment [6] was inactive. Also, the result in experiment [9], in experiment [10], in [18] and in [15] was inactive. The Potency entry in experiment [7], in experiment [8], in [11], in [12], in experiment [13] and in [14] was “inactive” throughout. In addition, the max response in [16] is 1.98%.
As for `COc1ccc(NS(=O)(=O)c2ccc(N)cc2)nn1`, the compound was called inactive in experiment [1], in experiment [2], in experiment [3], in experiment [4], in experiment [5] and in experiment [9]. For the same compound, the outcome in experiment [10], in experiment [18] and in experiment [15] was inactive. Besides, the Potency entry in experiment [19], in experiment [7], in [8], in [11], in [12] and in experiment [13] was “inactive” each time. For the same compound, the Potency entry in experiment [14] was “inactive”. Moreover, the max response in experiment [16] is 3.44%.
In the case of `CC(C)SCc1ccco1`, the compound was classed as inactive in experiment [1], in experiment [2], in experiment [4], in experiment [5], in experiment [6] and in experiment [9]. Moreover, the outcome in [10] and in experiment [15] was inactive. Further, the Potency result in experiment [19], in experiment [7], in experiment [8], in experiment [11], in experiment [12] and in [13] was “inactive” in each case. The Potency entry in experiment [14] is “inactive”. Besides, the max response in experiment [16] is 4.71%.

The record behind these values is PubChem BioAssay (Tox21).
